Test results taken from PubChem BioAssay.
Unmarked numbers belong to inactive results. No rule for the calls is given here.

Biological target: Pantothenate synthetase (Mycobacterium tuberculosis (strain ATCC 25618 / H37Rv)) (UniProt P9WIL5)
Experiment: Recombinant Mtb pantothenate synthetase (PanC) inhibitors, coupled enzyme, confirmatory (AID 375);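 also: 0% = full reaction with vehicle and 100% = no enzyme background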
Details: coupled enzyme assay; at 10 µM, active compounds read high

Chain of Pantothenate synthetase (Mycobacterium tuberculosis (strain ATCC 25618 / H37Rv)) (P9WIL5 whole entry, looked up): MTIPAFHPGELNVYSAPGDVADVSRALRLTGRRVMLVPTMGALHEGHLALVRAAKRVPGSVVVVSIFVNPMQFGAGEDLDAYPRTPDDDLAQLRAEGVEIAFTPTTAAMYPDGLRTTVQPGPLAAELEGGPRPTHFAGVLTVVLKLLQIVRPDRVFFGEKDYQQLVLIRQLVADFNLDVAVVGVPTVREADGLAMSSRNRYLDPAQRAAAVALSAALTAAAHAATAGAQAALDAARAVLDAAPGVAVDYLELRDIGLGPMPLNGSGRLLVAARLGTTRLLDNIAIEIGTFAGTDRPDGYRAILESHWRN

Question: How did the inhibition turn out when `CCn1c2ccccc2c2cc(Nc3cc(C)nc4ncnn34)ccc21` was run?
Answer: 0%

Question: For `COc1ccc(CCNC(=O)COc2ccc(S(=O)(=O)N3CCOCC3)cc2)cc1`, which inhibition is on record?
Answer: 6%

Question: For `Cn1c(SCC(N)=O)nnc1C1CCN(S(=O)(=O)c2ccccc2C(F)(F)F)CC1`, which inhibition is on record?
Answer: 0%

Question: With `Cn1c2c(c(=O)[nH]c1=O)C(NC(=O)c1ccco1)(C(F)(F)F)C(=O)N2` (stereo not given) as the molecule, how does the inhibition read?
Answer: 0%

Question: How did the inhibition turn out when `COc1ccc(/C(O)=C2/C(=O)C(=O)N(CC3CCCO3)C2c2cccc(OC)c2)cc1` (stereo not given) was run?
Answer: 0%

Question: For `Clc1ccc(C2=Nn3c(nnc3-c3n[nH]c4c3CCC4)SC2)cc1Cl`, which inhibition is on record?
Answer: 0%

Question: With `COc1ccc(-n2c(=O)c3c4c(sc3n3c(C)nnc23)CCCC4)cc1` as the molecule, how does the inhibition read?
Answer: 3%

Question: `Cn1nnnc1SCC(=O)N1CCN(c2cccc(Cl)c2)CC1` was tested. Which inhibition did it give?
Answer: 2%

Question: How did the inhibition turn out when `COc1ccccc1OCc1ccc(C(=O)N2CCN(C(=O)c3ccco3)CC2)cc1` was run?
Answer: 1%

Question: With `FC(F)Oc1cccc2cccnc12` as the molecule, how does the inhibition read?
Answer: 6%

Question: Which inhibition does the source give for `O=C(O)CSc1ncn[nH]1` here?
Answer: 0%

Question: How did the inhibition turn out when `Cc1cc2ncn(C(=O)N3CCOCC3)c2cc1C` was run?
Answer: 0%

Question: `COc1cccc(CN(C(=O)c2cc3ccccc3oc2=O)C2CC2)c1` was tested. Which inhibition did it give?
Answer: 8%

Question: For `COc1cc(C2CC(=O)NC3=C2C(=O)CC(C)(C)C3)ccc1O` (stereo not given), which inhibition is on record?
Answer: 0%

Question: For `CCCN1C2CCCC1CC(NC(=O)c1ccccc1F)C2` (stereo not given), which inhibition is on record?
Answer: 2%

Question: For `CCc1ccc(NC(=O)C2CC(=O)N(C(C)C)C2)cc1` (stereo not given), which inhibition is on record?
Answer: 0%

Question: With `C=CCOc1ccc(/C(CC)=N/O)c(OC)c1` as the molecule, how does the inhibition read?
Answer: 0%

Question: With `CCCN(CCC)C(=O)C(CCC(=O)O)NC(=O)c1ccccc1` (stereo not given) as the molecule, how does the inhibition read?
Answer: 0%

Question: Which inhibition does the source give for `COc1ccc(-n2c(SCC(=O)c3c(N)n(C)c(=O)n(C)c3=O)nc3ccccc32)cc1` here?
Answer: 0%

Question: For `O=C(NCc1ccc(F)cc1)c1cc(-c2ccco2)on1`, which inhibition is on record?
Answer: 6%

Question: Which inhibition does the source give for `CCOC(=O)c1c(C)n(OCc2ccccc2)c2ccc3c(no[n+]3[O-])c12` here?
Answer: 0%

Question: With `COc1ccc(OCc2cccc(C(=O)O)c2)cc1` as the molecule, how does the inhibition read?
Answer: 0%

Question: `COc1cccc(C(=O)Nc2ncc3c(n2)CC(C)CC3=O)c1` (stereo not given) was tested. Which inhibition did it give?
Answer: 5%

Question: Which inhibition does the source give for `CCN(CCCNC(=O)COc1cc(=O)n(CC)c2ccccc12)c1ccccc1` here?
Answer: 0%

Question: Which inhibition does the source give for `CCn1c(SCC(N)=O)nc2c1c(=O)n(C)c(=O)n2C` here?
Answer: 0%

Question: With `COc1ccc(C)cc1-n1nnnc1SCC(=O)Nc1cc(C)on1` as the molecule, how does the inhibition read?
Answer: 0%

Question: With `CCCCCOC(=O)CSc1nnc(-c2cc(OC)c(OC)c(OC)c2)o1` as the molecule, how does the inhibition read?
Answer: 4%

Question: With `O=C(CN1CCN(c2nc(-c3ccc(F)cc3)cs2)CC1)NCc1ccc2c(c1)OCO2` as the molecule, how does the inhibition read?
Answer: 5%

Question: With `Cc1nn(-c2ccccc2)c2c1C(=O)NC(=O)C(C)(C)C2` as the molecule, how does the inhibition read?
Answer: 0%

Question: How did the inhibition turn out when `CCOC(=O)Cc1cc(=O)n2[nH]c(C)c(-c3ccc(OC)cc3)c2n1` was run?
Answer: 6%

Question: With `Nc1nc2n(n1)C(c1cccc(Br)c1)CC(c1ccccc1)N2` (stereo not given) as the molecule, how does the inhibition read?
Answer: 0%

Question: Which inhibition does the source give for `CCOC(=O)N1CCN(C(=O)CSc2nnc(-c3cccc(Cl)c3)o2)CC1` here?
Answer: 0%

Question: `CN(CC(=O)N1CCCCC1)S(=O)(=O)c1cccc2cccnc12` was tested. Which inhibition did it give?
Answer: 0%

Question: With `O=C(NCc1ccco1)c1ccccc1Nc1ccc(F)cc1` as the molecule, how does the inhibition read?
Answer: 0%

Question: `Cn1c(SCC(=O)Nc2ccc3c(c2)oc2ccccc23)nnc1-c1ccccc1` was tested. Which inhibition did it give?
Answer: 5%

Question: For `COc1ccc(C2=NOC(C(=O)NC3CCCCC3)C2)cc1OC` (stereo not given), which inhibition is on record?
Answer: 2%

Question: `C[C@H]1C[C@H]2[C@@H]3CCC4=CC(=O)C=C[C@]4(C)[C@@]3(Cl)[C@@H](O)C[C@]2(C)[C@@]1(O)C(=O)CO` was tested. Which inhibition did it give?
Answer: 4%

Question: With `COc1ccc(C2CC(=O)C3=C(C2)Nc2ccccc2N(C(=O)C2CC2)C3c2cccnc2)cc1OC` (stereo not given) as the molecule, how does the inhibition read?
Answer: 8%

Question: For `O=C(O)CCCC(=O)NCCc1ccncc1`, which inhibition is on record?
Answer: 0%

Question: With `COC(=O)c1[nH]c2ccccc2c1NC(=O)CN1CCC(C(N)=O)(N2CCCCC2)CC1` as the molecule, how does the inhibition read?
Answer: 0%
